Compounds with a hit are over-represented: about 12% of the library has one in this group of screens.
NS1 inh: blocks influenza NS1 protein function. 270,000 tested, 0.4% active. Potency, µM (series often up to 46.1 µM). AID 2326; also: actives are rising curves; nearly all actives have a fitted effect of over 50% in size
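In this qHTS, NS1 from influenza A is expressed in budding yeast, where it slows growth. Cells are switched from glucose to 2% galactose medium (pH 6.0, -URA), treated with compound, and growth recovery is read at OD600.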
Shiga toxin inh: Shiga toxin inhibition | Vero cells, Shiga toxin protein synthesis inhibition reporter | inhibition, % at 38.7 µM | 290,000 tested, 9.2% active | AID 2315; in the data active = inhibition mostly above about 28%, no sharp cut-off; inactive = mostly below about 43%
CHX counter: counter-screen for Shiga toxin inhibitors: cycloheximide protein synthesis inhibition | cell reporter, cycloheximide protein synthesis inhibition counterscreen | max response, % | 300,000 tested, 12% active | AID 2314; in the data active = max response mostly above about 13%, no sharp cut-off; inactive = mostly below about 14%; also: read at 38.3 µM for the half of the compounds with a filed dose
SARS PLP yeast: SARS-CoV PLP inhibition in yeast. S. cerevisiae expressing SARS-CoV PLpro, growth rescue. Potency, µM (doses to about 32.9 µM), actives largely listed as activators. 330,000 tested, 0.19% active. AID 485353; also: nearly all actives have a fitted effect of over 55% in size
A number is an active result; . = inactive; ? = inconclusive; / = no result shown; + = active, no number. Unless noted, calls follow the shape of the full dose curve.

SMILES | NS1 inh | Shiga toxin inh | CHX counter | SARS PLP yeast
Cc1ccc(CNC(=O)CN(C(=O)C2(C)CC(=O)N=C3C=CC=CN32)c2cccc(C)c2C)cc1 (stereo not drawn) | . | . | . | .
Cc1ccc(C)c(OCCC(=O)NNC(=O)c2cc(C)oc2C)c1 | / | / | / | .
CC1CCN(C(=O)CCCOc2ccc(Cl)cc2)CC1 | . | 55 | 33 | .
O=C(COc1ccc(F)cc1Br)N1CCc2ccccc21 | . | 47 | 42 | .
N/C(=N\OC(=O)C(c1ccccc1)c1ccccc1)c1cccnc1 | . | . | . | .
COC(=O)c1cc(-c2ccc(Br)cc2)n[nH]1 | . | 41.1 | 29.0 | .
CC1CCCCC1NC(=O)CCCc1nc2ccccc2c(=O)[nH]1 (stereo not drawn) | . | . | 7.8 | .
O=C(CSCc1ccc(F)cc1)Nc1ccccc1 | . | 53.1 | 29.6 | .
CCOC(=O)/C(C#N)=C\C=C1C=CN(C)C=C1 | . | 63 | 35 | .
O=C(Nc1ccc(O)c2c(=O)cc(-c3ccccc3Cl)oc12)c1ccc(Cl)cc1Cl | . | . | . | .
Cc1cccn2cc(-c3cc4ccccc4oc3=O)nc12 | . | 110.5 | 53.4 | .
Cn1c(=O)n(CCOc2ccccc2Cl)c2ccccc21 | . | 79.0 | 49.6 | .
CCN(c1ccccc1)S(=O)(=O)c1cccc(C(=O)NCc2ccncc2)c1 | / | / | / | .
O=C(C/C=N/OCc1ccc(Cl)cc1Cl)c1ccc(Cl)cc1 | . | . | . | .
C=CCn1c(-c2ccc(N)cc2)nc2ccccc21 | . | 49.9 | . | .
O=C(NNS(=O)(=O)c1cccc(Cl)c1Cl)c1cccc(S(=O)(=O)N2CCOCC2)c1 | . | . | . | ?
CC(=O)Nc1nc(NC(C)=O)c2[nH]c(CO)nc2n1 | . | / | / | /
COc1ccccc1/C=N/NC(=O)c1cccc2ccccc12 | . | / | . | .
O=C(NC(=S)NCc1cccnc1)c1cc2ccccc2o1 | / | . | 30.1 | .
CC1(C)Cc2nc3scc(NC(=O)c4ccccc4)c3cc2CO1 | . | . | 14 | .
COc1ccc(CNC(=O)Cc2cccs2)cc1 | . | 60.8 | 43.1 | .
Cc1ccc(C(=O)N/N=C2\CCc3ccccc32)c(C)c1 | . | 152 | 63 | .
COc1cc(C2C(C#N)=C(N)OC3=C2C(=O)CC(C)(C)C3)ccc1OCCN1CCOCC1 (stereo not drawn) | . | . | 21 | .
Cc1ccc(NC(=O)C2OCCc3ccccc32)cc1 (stereo not drawn) | . | 79 | 40 | .
Cc1ccc2c(CC(=O)Nc3nc(C)cs3)coc2c1 | . | . | 20 | .
SMILES | NS1 inh | Shiga toxin inh | CHX counter | SARS PLP yeast
CCc1c(C)sc(NC(=S)Nc2cccnc2)c1C(=O)OC | . | 21.9 | . | .
CON(C)C(=O)Nc1ccc(Cl)cc1 | . | . | 11.5 | .
COc1ccc(/C=C(\NC(=O)c2ccc(OC)cc2)C(=O)Nc2ccccc2C(=O)O)cc1 | . | . | . | .
COc1ccc(NC(=O)CSc2nnnn2C)cc1S(=O)(=O)N1CCCCC1 | / | / | / | .
C/C(=N\NC(N)=S)c1cc(-c2ccccc2)c(-c2ccccc2)s1 | . | / | . | .
CC(=O)c1ccc2c(c1)OCCOCCOCCOCCOCCO2 | . | . | . | .
CC(C)NC(=S)N/N=C1\CCCCc2ccccc21 | . | . | . | ?
COc1ccc(/C=C/C(=O)NC(=S)NNC(=O)c2c(-c3ccccc3)noc2C)cc1 | . | . | . | ?
CC1=NN(c2ccccc2)C(=O)C1N=Nc1cccc(O)c1 (stereo not drawn) | . | 86 | 43 | .
COc1ccc(NC(=O)c2sccc2SCc2cccc(C(F)(F)F)c2)cc1 | . | 36.0 | 16.1 | .
O=C(Cc1ccccc1)N/N=C/c1ccc([N+](=O)[O-])s1 | . | 111 | . | .
CCC(=O)N1CCN(c2ccccc2NC(=O)COc2ccccc2Cl)CC1 | . | . | . | .
Cc1cccc2nc(CNC(=O)C3CCC(=O)N(Cc4ccccc4F)C3)cn12 (stereo not drawn) | . | . | . | .
CCOC(=O)C1CCN(C(=O)c2cccc(S(=O)(=O)Nc3ccc(C)cc3C)c2)CC1 | . | . | . | .
CCCOc1ccccc1C(=O)N(Cc1cccc(Br)c1)C1CCS(=O)(=O)C1 (stereo not drawn) | . | . | . | .
O=C(N/N=C/c1cccc(O)c1)c1csc2ccccc12 | . | 87 | 49 | .
c1ccc(-c2cn3nc(-c4ccccc4)cnc3n2)cc1 | . | + | 49.2 | .
CCOc1ccc(C(c2c(NC(=O)c3ccco3)sc(C)c2C)N2CCOCC2)cc1 (stereo not drawn) | / | / | / | .
Cc1ccc(/C=N/Nc2cccc3cccnc23)c(O)c1 | . | . | 28 | .
COc1ccc(S(=O)(=O)N2CCC(C(=O)Nc3nnc(C)s3)CC2)cc1OC | / | / | / | .
CCOc1ccccc1N1CC(C(=O)Nc2cc(Cl)ccc2-n2cncn2)CC1=O (stereo not drawn) | / | / | / | .
O=C1c2ccccc2-c2nc3ccccc3nc21 | . | . | 28.7 | .

Bioassay records: PubChem, National Center for Advancing Translational Sciences (NCATS)
